The panel holds about 79,000 compounds, 15% with a hit somewhere; the sample as a whole holds those more often. The source made the active and inactive calls. Rule as the data show it: active = growth inhibition above about 70%; inactive = the rest. Where a SMILES comes first, the peptide text is derived from it. The star is where a group is joined. Cbz = O=C(OCc1ccccc1)*
Columns and labels:
[1] = NCI Yeast Anticancer Drug Screen. Data for the rad50 strain (AID 155);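 also: 0% = growth of vehicle-only cultures of the same strain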; conditions: S. cerevisiae rad50 strain growth inhibition; at 50.0 µM; stronger effect = higher value
Method in brief: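 Inhibition values express reduced yeast growth in compound-treated cultures relative to vehicle-treated controls.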

[2] = NCI Yeast Anticancer Drug Screen. Data for the mec2-1 strain (AID 157); conditions: S. cerevisiae mec2-1 strain, at 50.0 µM, stronger effect = higher value
Method in brief: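 Vehicle-treated cultures served as reference for growth inhibition of compound-exposed mec2-1 yeast.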

[3] = NCI Yeast Anticancer Drug Screen. Data for the sgs1 mgt1 strain (AID 161);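 also: 0% = growth of cultures given vehicle only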; conditions: S. cerevisiae sgs1 mgt1 strain, at 50.0 µM, stronger effect = higher value
Method in brief: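 Inhibition of yeast growth, normalised to vehicle-treated controls, is reported for a strain bearing genetic alterations in DNA damage repair.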

[4] = NCI Yeast Anticancer Drug Screen. Data for the cln2 rad14 strain (AID 165);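 also: 0% = growth equal to vehicle treated cultures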; conditions: S. cerevisiae cln2 rad14 strain, at 50.0 µM, stronger effect = higher value
Method in brief: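 Each compound was tested on cln2 rad14 yeast. Inhibition of growth was calculated against vehicle-exposed controls.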

[5] = NCI Yeast Anticancer Drug Screen. Data for the bub3 strain (AID 167); conditions: S. cerevisiae bub3 mutant strain, at 50.0 µM, stronger effect = higher value
Method in brief: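 Steps: expose the mutant yeast strain to compound; grow alongside vehicle-treated cultures; measure growth; express inhibition against the vehicle cultures.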

[6] = NCI Yeast Anticancer Drug Screen. Data for the mlh1 rad18 strain (AID 175); conditions: S. cerevisiae mlh1 rad18 strain growth inhibition; at 50.0 µM; stronger effect = higher value
Method in brief: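 Vehicle-treated cultures served as the reference for growth inhibition in a yeast strain carrying DNA damage repair alterations exposed to each compound.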

Measured: growth inhibition

CCOC(C[N+](C)(C)C)OCC
inactive: [1] 9.7% | [2] -25.6% | [3] 2.4% | [4] 8% | [5] 30% | [6] 0.3%

Nc1ccnc(Cl)n1
inactive: [1] -2.45% | [2] -6.05% | [3] -13.2% | [4] 0.4% | [5] 0.4% | [6] -0.95%

CSc1ccc(OC(=O)Nc2cc([N+](=O)[O-])ccc2F)cc1C
inactive: [1] 16.6% | [2] 11.2% | [3] 16% | [4] 12.2% | [5] 28.8% | [6] 17.1%

O=C1OCC/C1=C1/NC2CCCCC2NC1=O (stereo not drawn)
inactive: [1] -6.55% | [2] -16.1% | [3] 1.15% | [4] -24.6% | [5] -6.25% | [6] -14.1%

COC(=O)c1ccc(SCCC(=O)CO)cc1
inactive: [1] 19.4% | [2] 15.9% | [3] -4.6% | [4] 5.35% | [5] 13% | [6] 23.9%

NN(c1ccccc1)c1ccccc1
inactive: [1] 23.5% | [2] 6.45% | [3] 35.5% | [4] 25.9% | [5] 24.2% | [6] 19.1%

Nc1ccc(S(=O)(=O)Nc2ccccn2)cc1
inactive: [1] -2.2% | [2] 8.55% | [3] -13.1% | [4] -41.4% | [5] -20.2% | [6] -17.4%

COC(=O)C1(CC(=O)c2ccc(F)cc2)NC(=S)NC(=O)C1C#N (stereo not drawn)
inactive: [1] 14.6% | [2] 2% | [3] -8.3% | [4] -13.1% | [5] -34% | [6] -1.7%

Nc1cc2cn[nH]c2cc1N
inactive: [1] -10.6% | [2] 4.75% | [3] 4.4% | [4] -8.75% | [5] 9.3% | [6] 25.6%

Cc1cc(O)c(/C=N/c2nc(-c3ccc([N+](=O)[O-])cc3)cs2)c(=O)o1
active: [6] 74.1%
inactive: [1] 58.1% | [2] 20.9% | [3] 40.8% | [4] 20.1% | [5] -7.7%

C=C[C@]1(O)CCC[C@]2(C)C(=O)CCC12C (stereo partly drawn)
inactive: [1] -2.8% | [2] -21.9% | [3] -19.2% | [4] 10.8% | [5] -22.2% | [6] -31.9%

CS(=O)(=O)C(CCC(=O)C(c1ccccc1)c1ccccc1)C(=O)c1ccccc1 (stereo not drawn)
inactive: [1] -7.7% | [2] -11% | [3] -20.5% | [4] -39.5% | [5] -1.55% | [6] -29.2%

COc1ccc(C(CC(C)(C)C)c2ccc(OC)cc2)cc1
inactive: [1] -0.9% | [2] -9% | [3] 5.15% | [4] -44.5% | [5] -11.9% | [6] -11.1%

Nc1nc(N)nc(Cc2ccccc2)n1
inactive: [1] -24.4% | [2] -3.45% | [3] -17.9% | [4] -58.4% | [5] -15% | [6] -57.9%

C[N+](C)(C)CCCCCC[N+](C)(C)C
inactive: [1] -31.8% | [2] -15.6% | [3] -22.9% | [4] -14.2% | [5] -31.7% | [6] -30.2%

O=[N+]([O-])c1ccc(/C([O-])=C(\C(=S)Nc2ccccc2Cl)[n+]2ccccc2)cc1
inactive: [1] -7.5% | [2] 0.1% | [3] -6.95% | [4] -14.4% | [5] 2.35% | [6] 11.2%

CCc1ccc(OC/C=C(\C)CCC2OC2(C)CC)cc1 (stereo not drawn)
inactive: [1] -4.15% | [2] 4.5% | [3] 19.8% | [4] 4% | [5] 32% | [6] -2.8%

c1ccc2oc(N3CCN(c4nc5ccccc5o4)CC3)nc2c1
inactive: [1] 4.45% | [2] -0.2% | [3] -9.1% | [4] 5.85% | [5] 12% | [6] -12.2%

Nc1ncnc(N)c1NC(=O)c1cccc(C(=O)c2ccccc2)c1
inactive: [1] 2.85% | [2] 16.1% | [3] -10.7% | [4] -3.5% | [5] 0.85% | [6] 0.85%

COc1cccc(/C=C2\SC(=S)N(/C=C3\C(=O)Oc4ccccc4C3=O)C2=O)c1O
inactive: [1] 12.2% | [2] 40.1% | [3] 59% | [4] 50.6% | [5] 12.8% | [6] 23.6%

CCOC(=O)C1=C(O)c2c(OC)ccc(OC)c2C(=O)C1=O
inactive: [1] -23.6% | [2] -43.5% | [3] -22.2% | [4] 3.65% | [5] -16% | [6] -30%

COc1ccc(CCCC2C(=O)CC(C)OC2=O)cc1OC (stereo not drawn)
inactive: [1] -26.9% | [2] 3.25% | [3] 2.1% | [4] -25.8% | [5] 3.05% | [6] -0.4%

NCCSS(=O)(=O)CCN
inactive: [1] -17.4% | [2] -4.6% | [3] 18.4% | [4] -18.4% | [5] 1.95% | [6] 3.4%

CCc1nc(N)nc(N)c1-c1ccc(N(CC)Cc2ccccc2)c([N+](=O)[O-])c1
inactive: [1] 7.35% | [2] -3.05% | [3] -6.05% | [4] 7.5% | [5] 3.4% | [6] -3.85%

CC(NC(=O)OCc1ccccc1)C(=O)NC(CO)C(N)=O (stereo not drawn) (Cbz-Ala-Ser-NH2; configuration not given here)
inactive: [1] 6.15% | [2] -6.5% | [3] -0.25% | [4] 19.2% | [5] 5.95% | [6] 8.1%

O=C1C=CC(=O)N1C(c1ccccc1)(c1ccccc1)c1ccccc1
active: [1] 99% | [2] 99.7% | [3] 99.5% | [4] 99% | [5] 99.5% | [6] 99.5%

C/C=C/C(O)CC (stereo not drawn)
inactive: [1] 13.8% | [2] -38.4% | [3] 3.2% | [4] -0.85% | [5] -10.8% | [6] 0.5%

O=C(CC1C(=O)Nc2ccccc2S1=O)Nc1cccc(Cl)c1 (stereo not drawn)
inactive: [1] -32.2% | [2] -31.1% | [3] -4.5% | [4] 18.2% | [5] 10.1% | [6] -25.2%

COCCCNC(=O)C1=C(C)NC(C)=C(C(=O)NCCCOC)C1
inactive: [1] -49% | [2] -64.2% | [3] -10.7% | [4] 3.6% | [5] -11.2% | [6] -50.6%

C1=CC(=NN=P(c2ccccc2)(c2ccccc2)c2ccccc2)C=C1
inactive: [1] 21.7% | [2] 7.9% | [3] 20.3% | [4] 19.9% | [5] 18.7% | [6] 13.5%

CCCCC(CC)COC(=O)CCl (stereo not drawn)
inactive: [1] 21.1% | [2] 10.7% | [3] 8.3% | [4] -14.8% | [5] -1.6% | [6] 21.8%

O=C1OC2C(I)C3C(C4CCCCC4)C1C23 (stereo not drawn)
inactive: [1] 8.3% | [2] -3.85% | [3] 31.8% | [4] 17% | [5] 65.8% | [6] 7.7%

CC(C)(C)[C@@H]1NC(=O)CN1C(=O)OCc1ccccc1
inactive: [1] -22.1% | [2] -35.2% | [3] -51.9% | [4] -17.1% | [5] 26.9% | [6] -11.1%

COc1cc(OC)cc(OCc2nc3cc(C(F)(F)F)ccc3nc2-c2ccccc2)c1
inactive: [1] -17.8% | [2] -3.5% | [3] 5.9% | [4] -6.2% | [5] -0.95% | [6] -53.8%

CC(C)(CN1C(=O)C(Cl)=C(Cl)C1=O)CN1C(=O)C(Cl)=C(Cl)C1=O
inactive: [1] 1.7% | [2] -5.6% | [3] 6.3% | [4] -20.8% | [5] -5.8% | [6] 9.2%

CCOC(=O)C1C(c2ccc(Br)cc2)N(Cc2ccccc2)C(c2ccc(Br)cc2)C(C(=O)OC)S1(=O)=O (stereo not drawn)
inactive: [1] -42.2% | [2] -49.5% | [3] -16.6% | [4] -25.1% | [5] -21.4% | [6] -22.1%

CCOC(=O)c1c(C(=O)OCC)c(C)n(/N=N/n2c(C)c(C(=O)OCC)c(C(=O)OCC)c2C)c1C
inactive: [1] 29.3% | [2] 9.75% | [3] 23.6% | [4] 26.3% | [5] -1.45% | [6] 12.8%

O=C(O)/C=C/C(O)C1CCCCC1 (stereo not drawn)
inactive: [1] -31.1% | [2] -8.35% | [3] -0.95% | [4] -23.1% | [5] 1.05% | [6] -4.65%
